Reference: PubChem BioAssay AID1159580 (chemical genetic matrix, 2015)
Screen size: about 5,500 compounds; about 2,000 (36%) were called active. Another 18% or so got no clear call; they are omitted. No stated cut-off is given here; in the data, active means normalized growth mostly below about 0.91 (no sharp cut-off); inconclusive means no clear call, values can overlap the other calls; inactive means mostly above about 0.92. The list shows a part of the results.

Assay: chemical genetic growth profiling, strain panel (AID 1159580);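 further: tested at 20 µM; growth read once vehicle control cultures reached saturation at 30 °C; 1 = growth at the plate median or of vehicle wells; lower values mean less growth of the strain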
Conditions: growth OD

Measured: normalized growth

COc1cc2c(cc1OC)C1Cc3ccc(OC)c(OC)c3CN1CC2 (configuration not stated)
inactive: S. cerevisiae deletion strains, locus YJR066W, strain TOR1, hits give low values 0.912 | S. cerevisiae deletion strains, locus YKL009W, strain mrt4, hits give low values 0.988 | S. cerevisiae deletion strains, locus YKL068W, hits give low values 0.999 | S. cerevisiae deletion strains, locus YKL085W, strain MDH1 (second series), hits give low values 0.988 | S. cerevisiae deletion strains, locus YKL085W, strain MDH1, hits give low values 0.988 | S. cerevisiae deletion strains, locus YKL160W, strain elf1, hits give low values 1.01 | S. cerevisiae deletion strains, locus YKR001C, strain vps1, hits give low values 1.01 | S. cerevisiae deletion strains, locus YKR026C, strain gcn3, hits give low values 0.979 | S. cerevisiae deletion strains, locus YKR091W, strain srl3, hits give low values 0.98 | S. cerevisiae deletion strains, locus YLL001W, strain dnm1, hits give low values 0.99 | S. cerevisiae deletion strains, locus YLL026W, hits give low values 0.989 | S. cerevisiae deletion strains, locus YLL041C, strain sdh2, hits give low values 0.975 | S. cerevisiae deletion strains, locus YLR027C, strain aat2, hits give low values 0.969 | S. cerevisiae deletion strains, locus YLR039C, strain RIC1, hits give low values 0.979 | S. cerevisiae deletion strains, locus YLR058C, strain SHM2, hits give low values 1.01 | S. cerevisiae deletion strains, locus YLR102C, strain apc9, hits give low values 0.982 | S. cerevisiae deletion strains, locus YLR113W, strain HOG1, hits give low values 0.978 | S. cerevisiae deletion strains, locus YLR221C, strain rsa3, hits give low values 0.985 | S. cerevisiae deletion strains, locus YLR258W, strain gsy2, hits give low values 0.977 | S. cerevisiae deletion strains, locus YLR262C, strain YPT6 (second series), hits give low values 0.957 | S. cerevisiae deletion strains, locus YLR262C, strain YPT6, hits give low values 0.918 | S. cerevisiae deletion strains, locus YLR268W, strain sec22, hits give low values 0.962 | S. cerevisiae deletion strains, locus YLR320W, strain mms22, hits give low values 0.982 | S. cerevisiae deletion strains, locus YLR330W, strain CHS5, hits give low values 1.01 | S. cerevisiae deletion strains, locus YLR342W, strain FKS1 (second series), hits give low values 0.957 | S. cerevisiae deletion strains, locus YLR342W, strain FKS1, hits give low values 0.968 | S. cerevisiae deletion strains, locus YLR357W, strain rsc2, hits give low values 0.994 | S. cerevisiae deletion strains, locus YLR370C, strain arc18, hits give low values 0.971 | S. cerevisiae deletion strains, locus YLR371W, strain rom2, hits give low values 1.01 | S. cerevisiae deletion strains, locus YLR384C, strain iki3, hits give low values 0.988 | S. cerevisiae deletion strains, locus YLR418C, strain cdc73, hits give low values 1.02 | S. cerevisiae deletion strains, locus YML016C, strain PPZ1, hits give low values 0.988 | S. cerevisiae deletion strains, locus YML032C, strain rad52, hits give low values 1.03 | S. cerevisiae deletion strains, locus YML120C, strain ndi1, hits give low values 0.984 | S. cerevisiae deletion strains, locus YML124C, strain tub3, hits give low values 0.987 | S. cerevisiae deletion strains, locus YMR058W, strain fet3, hits give low values 0.984 | S. cerevisiae deletion strains, locus YMR078C, strain ctf18, hits give low values 0.968 | S. cerevisiae deletion strains, locus YMR125W, strain sto1, hits give low values 0.953 | S. cerevisiae deletion strains, locus YMR129W, hits give low values 0.978 | S. cerevisiae deletion strains, locus YMR205C, strain PFK2, hits give low values 0.987 | S. cerevisiae deletion strains, locus YMR223W, strain ubp8, hits give low values 1.01 | S. cerevisiae deletion strains, locus YMR231W, strain pep5, hits give low values 0.966 | S. cerevisiae deletion strains, locus YMR263W, strain SAP30, hits give low values 1 | S. cerevisiae deletion strains, locus YMR307W, strain GAS1, hits give low values 1 | S. cerevisiae deletion strains, locus YNL067W, strain RPL9B, hits give low values 1.02 | S. cerevisiae deletion strains, locus YNL071W, strain lat1, hits give low values 0.974 | S. cerevisiae deletion strains, locus YNL128W, strain TEP1, hits give low values 0.983 | S. cerevisiae deletion strains, locus YNL153C, strain GIM3, hits give low values 1.03 | S. cerevisiae deletion strains, locus YNL183C, strain NPR1, hits give low values 0.93 | S. cerevisiae deletion strains, locus YNL209W, strain ssb2, hits give low values 1.01 | S. cerevisiae deletion strains, locus YNL233W, strain BNI4, hits give low values 1.02 | S. cerevisiae deletion strains, locus YNL248C, strain rpa49, hits give low values 0.961 | S. cerevisiae deletion strains, locus YNL250W, strain rad50, hits give low values 0.968 | S. cerevisiae deletion strains, locus YNL271C, strain bni1, hits give low values 0.976 | S. cerevisiae deletion strains, locus YNL298W, strain CLA4, hits give low values 0.991 | S. cerevisiae deletion strains, locus YNL307C, strain MCK1, hits give low values 1 | S. cerevisiae deletion strains, locus YNL322C, strain KRE1 (second series), hits give low values 0.948 | S. cerevisiae deletion strains, locus YNR049C, strain mso1, hits give low values 0.967 | S. cerevisiae deletion strains, locus YNR052C, strain pop2, hits give low values 0.993 | S. cerevisiae deletion strains, locus YOL012C, strain htz1 0.904 | S. cerevisiae deletion strains, locus YOL147C, strain pex11, hits give low values 0.99 | S. cerevisiae deletion strains, locus YOR001W, strain rrp6, hits give low values 0.957 | S. cerevisiae deletion strains, locus YOR061W, strain CKA2, hits give low values 0.996 | S. cerevisiae deletion strains, locus YOR069W, strain VPS5, hits give low values 0.984 | S. cerevisiae deletion strains, locus YOR070C, strain gyp1, hits give low values 0.984 | S. cerevisiae deletion strains, locus YOR080W, strain dia2, hits give low values 0.971 | S. cerevisiae deletion strains, locus YOR083W, strain WHI5, hits give low values 1.01 | S. cerevisiae deletion strains, locus YOR106W, strain vam3, hits give low values 0.987 | S. cerevisiae deletion strains, locus YOR136W, strain idh2, hits give low values 0.975 | S. cerevisiae deletion strains, locus YOR144C, strain elg1, hits give low values 0.989 | S. cerevisiae deletion strains, locus YOR184W, strain ser1, hits give low values 0.917 | S. cerevisiae deletion strains, locus YOR231W, strain MKK1, hits give low values 0.99 | S. cerevisiae deletion strains, locus YOR265W, strain rbl2, hits give low values 0.961 | S. cerevisiae deletion strains, locus YOR270C, strain vph1, hits give low values 0.94 | S. cerevisiae deletion strains, locus YOR290C, strain snf2, hits give low values 0.994 | S. cerevisiae deletion strains, locus YOR316C, strain cot1, hits give low values 0.99 | S. cerevisiae deletion strains, locus YPL051W, strain arl3, hits give low values 0.997 | S. cerevisiae deletion strains, locus YPL078C, strain atp4, hits give low values 0.981 | S. cerevisiae deletion strains, locus YPL106C, strain sse1, hits give low values 1.02 | S. cerevisiae deletion strains, locus YPL240C, strain hsp82, hits give low values 0.968 | S. cerevisiae deletion strains, locus YPL256C, strain CLN2, hits give low values 1 | S. cerevisiae deletion strains, locus YPR119W, strain clb2, hits give low values 0.994 | S. cerevisiae deletion strains, locus YPR141C, strain kar3, hits give low values 0.982 | S. cerevisiae deletion strains, locus YPR163C, strain tif3, hits give low values 0.989 | S. cerevisiae deletion strains, locus YPR167C, strain met16, hits give low values 0.99 | S. cerevisiae deletion strains, strain wtn01, hits give low values 0.968 | S. cerevisiae strains, strain wild type, hits give low values 1.01
